ChEMBL document CHEMBL4513216, “Probing the Open Global Health Chemical Diversity Library for Multistage-Active Starting Points for Next-Generation Antimalarials” (ACS Infect Dis, 2020)
The whole screen tested about 69,000 compounds, of which about 8,600 (12%) showed an effect of 50% or more. The entries come from a sample that favours strong results as a whole.

tested on: Plasmodium berghei; assay: Screen against P. berghei liver stage (PbLuc), transformed with Luciferase, at 10uM; type: functional, HepG2; conditions: tested at 10 uM

Compound	INHIBITION [%]
O=C1CC2(CCN(CC3CC3)CC2)CN1Cc1cc(F)cc(F)c1	69.3
CNC(=O)Nc1cc(-c2ccc(Br)cc2)nn1CCO	-4.74
O=C(c1c[nH]cn1)N1CCC(F)(F)C2(CCN(c3cnccn3)C2)C1 (centres undefined)	52.3
CC(Nc1nc2c(cnn2C)c(=O)[nH]1)c1ccccn1 (centres undefined)	30.9
c1csc(-c2nc(CN3CCCCC3Cn3cncn3)cs2)c1 (centres undefined)	42
Cc1c(Cn2cc(Cl)c(N)n2)cnn1C	17.8
Cc1occc1C(=O)N1CCO[C@H]2[C@H](OCc3ccccn3)CC[C@@H]21	30.3
CCN(CC)S(=O)(=O)c1ccc(CNC(=O)N2CCCCCC2)cc1	54.3
O=C(c1cncs1)N1CCc2[nH]nc(Nc3ccccc3)c2C1	20.49
c1cc(C2CCN(c3ncnc4c3CCNCC4)CC2)ccn1	33.9
Cc1ccc2c(c1)[C@@H](CC(=O)N1CCOCC1)CCO2	14.5
O=C1N(c2ccsc2)CCC12CCCN(Cc1ccccn1)C2 (centres undefined)	-6.23
Cn1cnnc1C1CCN(C(=O)CCCOCc2ccccc2)CC1	43.2
CCS(=O)(=O)CCN1CCN(C2CCC(C(C)C)CC2)CC1 (centres undefined)	13.8
CCC(=O)N1CCC(NC(=O)c2cccc(-n3ccnc3)c2)C1 (centres undefined)	2.43
Brc1ccc(-c2nnc(CN(Cc3cccs3)CC3CCCO3)o2)s1 (centres undefined)	90.2
Cc1nc(COCc2cnc3n2CCN(C2CCC2)C3C)cs1 (centres undefined)	-12.6
CCS(=O)(=O)N1CCc2ccc(NC(=O)Nc3cccc(SC)c3)cc21	88.4
CCc1nnc(C2Cc3ccccc3CN2Cc2cc(C)on2)o1 (centres undefined)	68.1
CC(NCC(=O)Nc1ccc(N2CCCCCC2)cc1)c1cccs1 (centres undefined)	64.9
Cc1csc(CN(C)C(=O)Nc2cnn(CC3CCCO3)c2)n1 (centres undefined)	0.825
CCc1c(C(=O)N2CCCN(C(C)=O)CC2)cnn1C(C)(C)C	44.3
NC(=O)C1CCN(c2ncc(-c3cnccn3)c([C@H]3CCCO3)n2)CC1	-0.902
CCc1nnc(CN(C)Cc2cccc(C(=O)Nc3ccnn3C)c2)o1	35
CCc1nccn1C1CCCN(C(=O)c2ccc3c(c2)nnn3C)C1 (centres undefined)	12.7

Compound	INHIBITION [%]
Cc1nn(C)c(C)c1C1CCCN1Cc1nc(-c2cccs2)no1 (centres undefined)	-2.53
CSc1ccc(C(=O)N2CC(=O)N(Cc3ccccc3)CC(O)C2)cc1 (centres undefined)	-42.1
CS(=O)(=O)N1C[C@H]2CC[C@@H](C1)N(CCC(=O)NCc1ccco1)C2	13.2
Cc1ccc(CN(CCN(C)C)Cc2ccnn2C2CCCCO2)o1 (centres undefined)	15.5
COCCn1ccc(=O)c(OCC(=O)Nc2cccc(Cl)c2)c1C	-21.2
OCCN(Cc1nc(-c2ccc3c(c2)OCO3)no1)Cc1cccs1	17.6
COc1ccc(NC(C)=O)cc1S(=O)(=O)Nc1ccon1	35.7
O=S(=O)(NCC1OCCc2cn(CC3CCOCC3)nc21)C1CC1 (centres undefined)	29.8
CCCOCC(=O)NC1CCc2nc(C)cn2C1 (centres undefined)	1.58
CC(C)n1ccnc1C1CCCN(c2ccnc3ccccc23)C1 (centres undefined)	71.3
COc1cc(-c2nc(N)n[nH]2)cc(OC)c1OC	20.4
Cn1cnc(S(=O)(=O)N2CCCC2c2cnccn2)c1 (centres undefined)	22
C=C(C)COc1cccc(CNC(COC)c2ccnn2C)c1 (centres undefined)	37.6
Cn1nnc2c1CCN(CC1CC1)C2COCc1ccccc1 (centres undefined)	39.8
CS(=O)(=O)CC(=O)NCC1OCCc2cn(CC3CC3)nc21 (centres undefined)	54.7
Cc1ccc(C)c(C(C)NC(=O)N2CCC(n3cncn3)CC2)c1 (centres undefined)	-3.2
CCOc1ccc(CNCCCn2ccnc2)cc1Cl	-32.1
CNC(=O)CN1CC[C@H]2CN(C(=O)c3cccc(C)c3)C[C@H]2C1	8.52
O=C(NCc1cccnc1)[C@H]1CC[C@@H]2[C@@H](CCN2c2ncccn2)O1	74.2
CS(=O)(=O)N1CCO[C@@H]2CCN(Cc3ccncc3)CC[C@H]21	23.6
CCc1nccn1-c1cncc(C2CCCN2)n1 (centres undefined)	51.7
Cc1ccsc1CN(Cc1ccccn1)CC(C)C	-21.5
COc1ccc(CNC(=O)c2nn(C)c3c2CS(=O)(=O)CC3)cc1	40
CCOC(=O)c1n[nH]cc1-c1cncn1CCn1nc(C)c(C)c1C	12.3
COCCNC(=O)c1sc2ccccc2c1C1CCC(CN)CC1 (centres undefined)	3.48

Compound	INHIBITION [%]
O=C(OC1CCC1)c1ncccc1C(F)(F)F	42.8
COCc1ccc(C(=O)N2CCC(c3cc4nccnc4[nH]3)CC2)cc1	66.5
CC(=O)N1CCCC2(CCN(Cc3ccc(Cl)c(C(F)(F)F)c3)C2)C1 (centres undefined)	-18.5
CCN(CC)C(=O)Cn1c(-c2ccc(Cl)cc2)nc(C)c(CCO)c1=O	-21.8
CCn1ccnc1CN1CCN(Cc2cc(C#N)ccc2F)CC1	35.9
O=C(O)c1ccn(-c2ccccc2NC(=O)c2ccccc2Cl)n1	4.1
O=c1ccc2c(n1CCN1CCCC1)CCN(c1ncccn1)CC2	29.5
CCCn1nc2c(cc1=O)CN(c1ncnc3ccsc13)CC2	91.9
CN(C)C(=O)Cn1c(C2CC2)c(CN2CCSCC2)c2cccnc21	23
Cc1cccc(CN2C(=O)C[C@H]3[C@@H]2CCN3Cc2ccc(F)cc2)n1	-4.82
CC(C)c1cc(=O)[nH]c(C(C)(C)N)n1	-39.2
Cc1ccc(C(=O)N2CCCC(n3cccn3)C2)cc1S(C)(=O)=O (centres undefined)	23.95
Cn1cncc1CN1CC[C@](C)(O)[C@@H](Oc2cccc(F)c2)C1	21.9
CN1[C@H](Cn2cccn2)C[C@@H]2CN(C(=O)Cc3cccs3)CC[C@@H]21	37.4
Cn1nc(C2CNCCO2)cc1CCOc1cccc(C(F)(F)F)c1 (centres undefined)	37.8
Cc1n[nH]c(C)c1NC(=O)CN1CCCC1Cn1cncn1 (centres undefined)	30
CC(C)CN1CCS(=O)(=O)[C@@H]2CCN(S(=O)(=O)C3CC3)CC[C@@H]21	12.1
Cn1nc(C(=O)NCc2ccc(F)cc2)c2c1CCS(=O)(=O)C2	21.7
Cn1nc(N2CCCC(C(=O)Nc3nc4ccccc4s3)C2)ccc1=O (centres undefined)	82.2
CCCc1nnc2sc(-c3cc(C(C)C)n[nH]3)nn12	35.7
CC(=O)N1CCC1c1cc(N2CCSCC2)nc(C)n1 (centres undefined)	29.5
CNc1nc(CNC(=O)Nc2ccc([S+](C)[O-])c(F)c2)cs1 (centres undefined)	22.955
CC(C)c1csc(C2CCCN(C(=O)c3ccc[nH]3)C2)n1 (centres undefined)	59.1
Cc1cc(=O)n(C)cc1NC(=O)Cc1ccc(C(F)(F)F)cc1	11.7
COc1ccc(-n2ccc(C(=O)N(C)C(C)C3(C)CC3)n2)cc1 (centres undefined)	29.1

Compound	INHIBITION [%]
CCn1c(C2CCCN2Cc2noc(C(C)(C)C)n2)nc2ccccc21 (centres undefined)	-12.1
Cc1cc(NC(=O)C(C)Cn2cc(Br)cn2)no1 (centres undefined)	67.1
NC(=O)C1CN(C(=O)Nc2ccccc2N2CCCCCC2)CCO1 (centres undefined)	-22.7
O=C1CC(c2cccs2)c2cnn(C3CCCC3)c2N1 (centres undefined)	14.4
Cc1cncnc1C1CCN(C(=O)CN(C)C)CC1	-15.1
CNC(=O)[C@H]1C[C@@H]2CN(Cc3cccnc3OC)C[C@@H]2N1C(C)C	33.4
CN(CC1CCN(CCO)CC1)CC(O)c1ccc(F)cc1F (centres undefined)	59.1
CCO[C@H]1C[C@@H](O)C12CCN(C1CCN(c3ccccc3C)CC1)CC2	69.4
CC(C)(N)c1cn(C2CCN(C3CCSCC3)CC2)nn1	-7.77
CC(C)(C)n1ncc2c1CCCC2NCc1cccc2c1OCO2 (centres undefined)	20.2
CS(=O)(=O)NCCN1CCCC1c1ccc(Cl)cc1 (centres undefined)	50.3
Cc1c(NC(=O)N(C)CCn2cnnc2)cccc1OC1CCCC1	13.3
COCCN1CCCn2c(nc(Cn3cncn3)cc2=O)C1	13.6
CC(C)c1nc(CN(C)Cc2ccc(O)c(Cl)c2)cs1	17.1
CCn1cc(S(=O)(=O)Nc2nc3c(s2)CCCC3)cn1	-35.4
Cc1nnc2n1CCN(C(=O)c1cnc(C3CC3)s1)C2	53.9
c1ccc(-c2nc3c(c(NCc4nnc5n4CCC5)n2)CCNC3)cc1	39.4
CCc1nc(CN2CCCC2c2c(C)nn(C)c2OC)no1 (centres undefined)	33.8
CN1CC2(CCN(C(=O)c3cccc(-n4cccn4)c3)CC2)OC1=O	12
CCc1c(C(=O)O)nnn1-c1ccc(C)cc1C	39.2
Cc1nn(C)c(C)c1-c1cnc(C2CCCN(C)C2)cn1 (centres undefined)	-28.6
COCc1ccc(CNc2cnn(C(C)(C)C)c(=O)c2Cl)cc1	54.7
COc1ncccc1CNC(=O)N1CCC(CNC(C)=O)CC1	0.266
CNS(=O)(=O)CCn1cc(-c2cc3c(cc2OC)CCC3)nn1	37.3
